Where “and” joins values, the source holds several entries; their conditions need not be identical. Identical values can stand only once. Results filed as inconclusive are left out. Values without a mark were called inactive. Calls of active or inactive are those of the source. The call rests on the fitted dose curve; in most records, active means well fitted curve in the direction sought with a large enough effect; inconclusive means small, poorly fitted or top-dose-only effect, or another doubt; inactive means no such curve, though single readings can be large; an effect the other way counts as inactive or inconclusive.
Tests used:
[1] = Viability qHTS for spleen associated tyrosine kinase inhibitor (SYKi) naive MV4-11 cells (AID 1963823); further: nearly all actives have a fitted effect of over 40% in size; further: potency means the concentration at half of the fitted maximal effect
Summary of the method: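 qHTS, SYK inhibitor-naive MV4-11; 500 cells/well; 72 hr compound exposure, 37 C; CellTiter-Glo added, 10 min RT; luminescence read.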

[2] = Viability qHTS for spleen associated tyrosine kinase inhibitor (SYKi) drug resistant MV4-11 cells (AID 1963824); further: potency means the concentration at half of the fitted maximal effect; nearly all actives have a fitted effect of over 35% in size
Summary of the method: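 CellTiter-Glo luminescence, read 10 min after reagent addition, reports viability after a 72 hr compound exposure. Cells are an MV4-11 line made resistant to SYK inhibition, seeded at 500 per well onto compound-containing plates.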

[3] = Quantitative highthroughput screen to assess conditional lethalithy of NOMO1 cells grown in RPMI1640 with untreated serum (RPMI+s) (AID 1963876); further: nearly all actives have a fitted effect of over 35% in size; further: potency means the concentration at half of the fitted maximal effect;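 on Viability: 100% = DMSO wells and 0% = empty wells without cells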
Summary of the method: (§1)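 Each medium arm—HPLM with 10% dialyzed FBS, or RPMI1640 with 5 mM glucose and 10% untreated or dialyzed FBS—was screened against an 11-point, 3-fold compound titration for 48 h at 37 °C, with CellTiter-Glo luminescence as endpoint.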

[4] = Quantitative highthroughput screen to assess conditional lethalithy of NOMO1 cells grown in Human Plasma-Like Medium with dialyzed fetal bovine serum (HPLM+ds) (AID 1963878); further: nearly all actives have a fitted effect of over 35% in size; further: potency means the concentration at half of the fitted maximal effect;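 on Viability: 100% = DMSO wells and 0% = empty wells on each plate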
Summary of the method: as §1

[5] = Quantitative highthroughput screen to assess conditional lethalithy of P12 Ichikawa cells grown in Human Plasma-Like Medium with dialyzed fetal bovine serum (HPLM+ds) (AID 1963879); settings: Potency: viability; further: series mostly up to about 46 µM; nearly all actives have a fitted effect of over 35% in size
Summary of the method: as §1

[6] = Quantitative highthroughput screen to assess conditional lethalithy of P12 Ichikawa cells grown in RPMI1640 with dialyzed fetal bovine serum (RPMI+ds) (AID 1963880); settings: Potency: P12-Ichikawa viability; further: nearly all actives have a fitted effect of over 35% in size; further: potency means the concentration at half of the fitted maximal effect;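 on Viability: 100% = DMSO wells and 0% = empty wells on each plate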
Summary of the method: as §1

[7] = Quantitative highthroughput screen to assess conditional lethalithy of P12 Ichikawa cells grown in RPMI1640 with untreated serum (RPMI+s) (AID 1963881); settings: Potency: viability; further: nearly all actives have a fitted effect of over 35% in size; further: potency means the concentration at half of the fitted maximal effect;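 on Viability: series mostly up to about 46 µM; 100% = DMSO wells and 0% = empty wells without cells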
Summary of the method: as §1

[8] = Quantitative highthroughput screen to assess conditional lethalithy of SEM cells grown in Human Plasma-Like Medium with dialyzed fetal bovine serum (HPLM+ds) (AID 1963882); further: nearly all actives have a fitted effect of over 35% in size; further: potency means the concentration at half of the fitted maximal effect; on Viability: series mostly up to about 46 µM
Summary of the method: as §1

[9] = Quantitative highthroughput screen to assess conditional lethalithy of SEM cells grown in RPMI1640 with unreated serum (RPMI+s) (AID 1963883); further: nearly all actives have a fitted effect of over 35% in size; further: potency means the concentration at half of the fitted maximal effect;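 on Viability: 100% = DMSO wells and 0% = empty wells without cells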
Summary of the method: as §1

[10] = Cellular viability qHTS for adrenocortical cancer (ACC) cell line SW-13 (AID 1963989); settings: SW-13 ACC cells viability, CellTiter-Glo, 48 h; activity (max response): active compounds read low; further: nearly all actives have a fitted effect of over 65% in size; further: potency means the concentration at half of the fitted maximal effect;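 on activity (max response): cells grown in serum-free medium with ITS supplement; on the % scale 0 is the no-effect control and ±100 the full control effect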
Summary of the method: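 Viability was read as CellTiter-Glo luminescence after 48 h compound treatment (up to 46 uM final) of SW-13 cells grown serum-free; titration curves were fit with a four-parameter logistic model to give IC50 and efficacy.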

[11] = Cellular viability qHTS for adrenocortical cancer (ACC) cell line NCI-H295R (AID 1963990); further: nearly all actives have a fitted effect of over 60% in size; further: potency means the concentration at half of the fitted maximal effect
Summary of the method: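 CellTiter-Glo ATP luminescence, read 48 h after compound addition, measured viability of NCI-H295R adrenocortical cells grown serum-free with ITS. Final concentrations spanned up to 46 uM. Data normalized to DMSO and doxorubicin, fitted for IC50 and maximal response.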

[12] = Quantitative highthroughput screen to assess conditional lethalithy of SEM cells grown in RPMI1640 with dialyzed fetal bovine serum (RPMI+ds) (AID 1963884)
Summary of the method: as §1

Row | SMILES | Potency [1] | Potency [2] | Potency [3] | Potency [4] | Potency [5] | Potency [6] | Potency [7] | Potency [8] | Potency [9] | activity (max response) [10] | Potency [11] | Potency [10] | Potency [12]
1 | CN1C(C(=O)Nc2ccccn2)=C(O)c2sc(Cl)cc2S1(=O)=O | inactive | 16.6 µM (active) | inactive | inactive | inactive | inactive | inactive | inactive | inactive | -21.7% | inactive | – | –
2 | CC1(CN2CCC(n3c(=O)[nH]c4ccccc43)CC2)OCc2ccccc2-n2cccc21 (stereo unspecified) | 16.6 µM (active) | 21.1 µM (active) and 10.3 µM (active) and 14.8 µM (active) | inactive | inactive | inactive | inactive | inactive | – | inactive | – | 23.1 µM (active) | 20.6 µM (active) and 25.1 µM (active) | –
3 | CN(C)CCC=C1c2ccccc2C=Cc2ccccc21 | 18.6 µM (active) | 14.8 µM (active) | 20.9 µM (active) | 18.7 µM (active) | inactive | inactive | – | – | inactive | – | – | – | inactive
4 | O=C(NCCCNc1nc(Nc2cccc(NC(=O)N3CCCC3)c2)ncc1I)c1cccs1 | 0.0517 µM (active) | 164 nM (active) and 263 nM (active) | inactive | inactive | inactive | inactive | inactive | – | – | – | inactive | – | –
5 | COc1cc(C(=O)NC2CCN(C)CC2)ccc1Nc1ncc2c(n1)N(C1CCCC1)CCC(=O)N2C(C)C | 5.9 µM (active) | 4.17 µM (active) | 20.9 µM (active) | 14.8 µM (active) | – | 16.6 µM (active) | 11.8 µM (active) | – | – | – | 25.1 µM (active) | – | –
6 | CN(C)C1CCN(C(=O)c2ccc(NC(=O)Nc3nc(N4CCOCC4)nc(N4CCOCC4)n3)cc2)CC1 | 25.2 nM (active) and 37.2 nM (active) | 35.5 nM (active) and 59 nM (active) | 0.662 µM (active) | 0.0235 µM (active) | – | – | – | 0.0743 µM (active) | 0.166 µM (active) | – | – | 316 nM (active) | –

From PubChem BioAssay (NCATS)
